Results from PubChem BioAssay (Tox21).
Results filed as inconclusive are left out. A number with no mark means an inactive call. Calls of active or inactive are those of the source. The call rests on the fitted dose curve; in most records, active means well fitted cell-killing curve with a large enough effect in the repeat runs; inconclusive means weak or mixed curves, or effect the other way; inactive means flat fitted curve, though single readings scatter.

Experiment: qHTS assay to identify small molecule that activate the aryl hydrocarbon receptor (AhR) signaling pathway - cell viability counter screen (AID 743086); further: nearly all actives have a fitted effect of over 45% in size;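 on viability change, negative = cytotoxic: HepG2 liver cells carrying the AhR DRE luciferase reporter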
Conditions: HepG2-AhR-luc viability, CellTiter-Fluor, 24 h; series mostly up to 70.3 µM; viability change, negative = cytotoxic: at the top concentration
Text: U.S. Tox21 Program National Center for Advancing Translational Sciences [NCATS] NIH Chemical Genomics Center [NCGC] U.S. Environmental Protection Agency [EPA] National Institutes of Environmental Health Sciences [NIEHS] National Toxicology Program [NTP] U.S. Food and Drug Administration [FDA] Tox21 Assay overview: The Aryl hydrocarbon Receptor (AhR), a member of the family of basic helix-loop-helix transcription factors, is crucial to adaptive responses to environmental changes. AhR mediates cellular responses to environmental pollutants such as aromatic hydrocarbons through induction of phase I and II enzymes but also interacts with other nuclear receptor signaling pathways A cell based HepG2-AhR-luc assay (HG2L7.5c1 cell line, developed by Dr. Michael S. Denison, University of California at Davis) was used to assess the activation of AhR. HepG2 (human hepatocellular carcinoma) cells were stably transfected with an Ah receptor-responsive firefly luciferase reporter gene plasmid containing 20 dioxin responsive elements and luciferase reporter gene. Increased luciferase activity can be used to identify the compounds that induce AhR activation. The cytotoxicity of the compounds screened against the HepG2-AhR-luc cell line was tested in parallel by measuring the cell viability using CellTiter-Fluor assay in the same wells.
Tox21 Assay Protocol Summary: 4000 cells in 5 uL/well were dispensed into white wall/solid bottom 1536-well plates using a Multidrop Combi (Thermo Fisher Scientific Inc., Waltham, MA) dispenser. After the assay plates were incubated at 37C for 5 h, 23 nL of compound or DMSO vehicle was transferred to the assay plates by a pintool station (Kalypsys, San Diego, CA). The plates were incubated at 37C for 24 hr. For cell viability measurement, 1 ul/well of CellTiter-Fluor reagent (Promega, Madison, WI) was added into the assay plates using a Flying Reagent Dispenser (FRD) (Aurora Discovery, CA),and then the assay plates were incubated at 37C for 30 min. The fluorescence intensity in the plates was measured using a ViewLux plate reader (PerkinElmer, Shelton, CT), followed by the addition of 4 uL of ONE-Glo Luciferase Assay reagent (Promega) using an FRD (Aurora Discovery). After the assay plates were incubated at room temperature for 30 min, luminescence intensity was measured using a ViewLux plate reader (Perkin Elmer).
On the % scale 0 is the no-effect control and ±100 the full control effect; potency means the concentration at half of the fitted maximal effect.

SMILES | viability change, negative = cytotoxic | Potency
CCCCCC=CCC=CCCCCCCCC(=O)OCC | 6.42% | 
CCn1nc(C)c2c1C(=O)NCC(c1ccc(O)cc1)=N2 | -5.38% | 
CCCCCCCCCCCC[N+](C)(C)CCCS(=O)(=O)[O-] | -12.8% [at 95 µM] | 
CO[C@H]1O[C@H](CO)[C@@H](O)[C@H](O)[C@H]1O | -0.742% | 
CCCC(=O)O[C@]1(C(=O)COC(=O)CC)CC[C@H]2[C@@H]3CCC4=CC(=O)CC[C@]4(C)[C@H]3[C@@H](O)C[C@@]21C | -1.93% | 
C=C(C)C(=O)OCCOC(=O)CC(C)=O | 15.9% | 
CCOc1cc(N)c(Cl)cc1C(=O)NCC1CN(Cc2ccc(F)cc2)CCO1 (stereo not given) | -17.8% | 
CC(C)CCCC(=O)O | 2.46% | 
CC1C2CC(CC2C2CCCC(O)C2)C1(C)C (stereo not given) | 6.84% | 
CCCCN(CCCC)CCCOC(=O)c1ccc(N)cc1 | 0.91% [at 32.5 µM] | 
CCCC1C(CC)=CC(CC)=CN1c1ccccc1 (stereo not given) | -18.2% | 
CSc1ccc(Oc2ccc(S(N)(=O)=O)cc2CN(C)C)cc1C | -23.6% | 
NC(=O)Nc1ccc(Cl)c(Cl)c1 | -6.28% | 
C=CC(C)(C)CC(=O)OC | 0.892% [at 95 µM] | 
CC1CC(O)CC(C)(C)C1 (stereo not given) |  | inactive
OC(CCCN1CCCCC1)(c1ccccc1)c1ccccc1 | -14.4% | 
CCCCCCCCCCCCCCCCBr | 6.22% [at 32.5 µM] | 
Fc1ccccc1[C@@H](F)COC1CCC(Nc2ncnc3[nH]ncc23)CC1 (stereo not given in full) |  | 30.6 µM (active)
Cc1occc1C(=O)Nc1ccc(C(=O)N2CCC(F)(F)/C(=C\C(=O)N3CCC(N4CCCCC4)CC3)c3ccccc32)cc1 | -28.3% [at 32.5 µM] | 
OCC1CC=CCC1 (stereo not given) | 2.92% | 

SMILES | viability change, negative = cytotoxic | Potency
O=S(=O)(c1ccccc1)c1ccc(Cl)cc1 | 3.76% | 
O=C1NCCN1 | -12.8% | 
CCOC(=O)C(C)Oc1ccc(Oc2nc3ccc(Cl)cc3o2)cc1 (stereo not given) | -1.19% | 
CCOC(=O)[C@@H](C)Oc1ccc(Oc2nc3ccc(Cl)cc3o2)cc1 | -5.32% | 
Cc1ccc(S(=O)(=O)NC2CCCCC2)cc1 | -4.86% | 
O=C(O)c1cccnc1C(=O)O | 15.1% | 
OC/C(Br)=C(\Br)CO | -2.25% | 
CCCCCCCC/C=C\CCCCCCCC(=O)OC | 15.2% | 
Oc1cc(O)c(Cl)cc1Cl | 0.771% [at 95 µM] | 
CCC1(C)CC(=O)NC1=O (stereo not given) | 12.4% | 
O=C(O)c1cccc(O)c1 | -1.2% [at 95 µM] | 
CCN(CC)CCNC(=O)c1ccc(NC(C)=O)cc1 | 1.35% | 
O=C(Nc1ccccc1)Nc1ccccc1 | -4.09% [at 95 µM] | 
CCC(C)(C)C1CCC(O)CC1 (stereo not given) | 13.8% | 
Cc1cc(C(=C2C=CC(=Nc3ccc(S(=O)(=O)O)cc3S(=O)(=O)O)C=C2)c2ccc(Nc3ccc(S(=O)(=O)O)cc3)cc2)ccc1N | -6.74% | 
CC(C)CCCCCOC(=O)CCCCC(=O)OCCCCCC(C)C | -6.97% | 
CCCCCCCCCOC(C)=O | 6.95% | 
CC(=O)CC(c1ccc([N+](=O)[O-])cc1)c1c(O)c2ccccc2oc1=O (stereo not given) | -15.2% [at 32.5 µM] | 
CCc1c2c(nc3ccc(OC(=O)N4CCC(N5CCCCC5)CC4)cc13)-c1cc3c(c(=O)n1C2)COC(=O)[C@]3(O)CC | -3.85% | 
COc1ccc(C(=O)c2cccc(O)c2)c(OC)c1 | -2.2% | 
